In PubChem BioAssay (Tox21) one finds Potency and activity change, negative = cytotoxic data, which are given here for 40 molecules.

Records with an inconclusive call do not appear. Where a call stands in place of a potency, no number is given. Unmarked numbers belong to inactive results. Activity calls are given as the source filed them. Calls come from the whole dose curve; as a rule, active = well fitted cell-killing curve with a large enough effect in the repeat runs; inconclusive = weak or mixed curves, or effect the other way; inactive = flat fitted curve, though single readings scatter.
Potency is the fitted concentration of half-maximal effect.

The assay can be described thus: qHTS RealTime-Glo MT Cell Viability Assay in HEK293 cells - 32 hour (AID 1224868). For activity change, negative = cytotoxic: top concentration of the series differs between compounds. Note: nearly all actives have a fitted effect of over 50% in size. Conditions: RealTime-Glo luminescence; series mostly up to 76.8 µM. An excerpt:
National Center for Advancing Translational Sciences [NCATS]
NIH Chemical Genomics Center [NCGC]
U.S. Environmental Protection Agency [EPA]
National Institutes of Environmental Health Sciences [NIEHS]
National Toxicology Program [NTP]
U.S. Food and Drug Administration [FDA]
Measure of cell viability is critical in the cell-base assay. Analysis of cell viability is necessary for the characterization of cell responses to cytotoxic drugs and environmental stress. A RealTime-Glo MT Cell Viability Assay to monitor cell viability in real time of continues cell culture during 40 hours of compound treatment was used to screen Tox21 10K library compounds in Hek293 cells. The RealTime-Glo MT Cell Viability Assay is a nonlytic, homogeneous, bioluminescent method to measure cell viability in real time using a simple, plate-based method. The assay involves adding NanoLuc luciferase and a cell-permeant prosubstrate to cells in culture. Viable cells reduce the proprietary prosubstrate to generate a substrate for NanoLuc luciferase. This substrate diffuses from cells into the surrounding culture medium, where it is rapidly used by the NanoLuc Enzyme to produce a luminescent signal. The signal correlates with the number of viable cells, making the assay well suited for cytotoxicity studies.
Tox21 Assay Protocol Summary:
The mixture of Hek293 cell suspension and reagents were dispensed at 600cells/6 ul/well in 1536-well tissue culture treated black solid bottom plates using a Multidrop dispenser. After the assay plates were incubated at a 37 C/5% CO2 incubator for 5 hours, 23 nL of compounds dissolved in DMSO, positive and negative controls was transferred to the assay plate by a pintool work station. The plates were incubated at 37 C for 40 hours. The luminescence intensity were measured at 0h, 8h, 16h, 24h, 32h and 40h time points using ViewLux plate reader during compound treatment.
In general terms: qHTS replaces the single test concentration by a dilution series.
Regarding `CC(=O)N(CC(=O)N(C)C)c1ccccc1`, the Potency entry is “inactive”.

With `Cc1ccccn1`, the Potency result was “inactive”.

With `S=C(S)NCCNC(=S)S`, the Potency result was “inactive”.

As to `CC(=O)SCc1ccco1`, the Potency entry is “inactive”.

Take `CCCCOCCOCCOCCOCCO`: the Potency entry was “inactive”.

With `CCN(CC)CCNC(C(=O)OCCC(C)C)c1ccccc1` (stereo not given), the Potency result is “inactive”.

Regarding `CCCCCCCCCCCCCCCBr`, the Potency entry was “inactive”.

For `Oc1ccc2c(c1)OCO2`, the Potency entry was “inactive”.

With `CCCCCC/C=C/C=O`, the Potency entry is “inactive”.

On to `O=[N+]([O-])c1cc[n+]([O-])cc1`, for which the Potency result is “inactive”.

For `FC(F)(F)C(F)(F)C(F)(F)C(F)(F)C(F)(F)C(F)(F)CCI`, the Potency entry was “inactive”.

On to `COc1cc(C(C)(C)C)c(O)c(C(C)(C)C)c1`, for which the Potency result was “inactive”.

As to `CCOc1ccc(NC(=O)CC(C)=O)cc1`, the Potency result is “inactive”.

With `Cc1cccc(C(C)(C)C)c1O`, the Potency result is “inactive”.

With `CCCCCCCCCC=O`, the Potency result was “inactive”.

Consider `CCOc1cc(OCC)c(C(=O)CCC(=O)O)cc1OCC`, for which the Potency result was “inactive”.

For `CC(=O)/C=C/C1C(C)=CCCC1(C)C` (stereo not given), the Potency result was “inactive”.

With `CCCCCCCCCCCCCCCC(=O)OC/C=C(C)/C=C/C=C(C)/C=C/C1=C(C)CCCC1(C)C`, the Potency entry was “inactive”.

On to `CCOC(=O)CC(C)C`, for which the Potency result was “inactive”.

With `C1=Cc2ccccc2C1`, the Potency result is “inactive”.

With `Nc1ccc(C(=O)N2CC3CC(CN(Cc4ccccc4)C3)C2)cc1`, the Potency entry is “inactive”.

As for `COCCCCCCCCOCCC[Si](C)(O[Si](C)(C)C)O[Si](C)(C)C`, the Potency was 3.89 µM (active).

For the molecule `Oc1ccc(Sc2ccc(O)cc2)cc1`, the Potency was 20.5 µM (active).

On to `Cc1ncsc1CCO`, for which the Potency result is “inactive”.

For the molecule `CCN(CC)CCOC(=O)C1(c2ccccc2)CCCC1`, the Potency result is “inactive”.

Turning to `O=S1(=O)N=C(O)c2ccccc21`, the Potency result was “inactive”.

Consider `O=c1c2ccccc2nnn1CCl`, for which the Potency result is “inactive”.

With `CCOc1ccc2[nH]cc(C(=O)NCc3ccccc3)c(=O)c2n1`, the Potency entry is “inactive”.

As to `CC(C)(C)C1CCCCC1O` (stereo not given), the Potency result is “inactive”.

In the case of `CCCCOC(=O)/C=C\C(=O)OCCCC`, the Potency result is “inactive”.

`CC(C)c1cccc(C(C)C)c1NC(=O)NS(=O)(=O)c1cc(C(C)(C)O)co1`: the Potency entry was “inactive”.

On to `CC(=O)c1c(C)c([N+](=O)[O-])c(C(C)(C)C)c([N+](=O)[O-])c1C`, for which the Potency entry was “inactive”.

With `OCCC1CCCCN1` (stereo not given), the Potency entry was “inactive”.

Regarding `CC(C)(C)c1ccc(OCC2CO2)cc1` (stereo not given), the Potency entry was “inactive”.

Take `Cc1ccc(O)c([C@H](CCN(C(C)C)C(C)C)c2ccccc2)c1`: the Potency entry is “inactive”.

As for `COC(Cc1ccccc1)OC`, the Potency result is “inactive”.

Take `C=CC(C)(CCC=C(C)C)OC(=O)c1ccccc1` (stereo not given): the Potency entry was “inactive”.

With `O=C(CCN1CCN2CCCC2C1)N1c2ccccc2Sc2ccc(Cl)cc21` (stereo not given), the activity change, negative = cytotoxic is -23% [at 15.8 µM].

As to `CCOC(=S)SSC(=S)OCC`, the Potency result was “inactive”.

For `CC(C)CCCCCCOC(=O)c1ccc(C(=O)OCCCCCCC(C)C)c(C(=O)OCCCCCCC(C)C)c1`, the Potency entry was “inactive”.
